Measured values taken from PubChem BioAssay (NCI).
The panel holds about 79,000 compounds, 15% with a hit somewhere; the sample as a whole holds those more often. A number with no mark means an inactive call. The source made the active and inactive calls. No stated cut-off is given here; in the data, active means growth inhibition above about 70%; inactive means the rest.

Legend:
[1] = NCI Yeast Anticancer Drug Screen. Data for the rad52 strain (AID 147);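 further: 0% = growth of vehicle-treated control cultures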; details: S. cerevisiae rad52 mutant growth inhibition, stronger effect = higher value
Outline: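 Here a repair-compromised yeast strain receives each compound; its growth is then quantified and normalised to vehicle-only controls.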

[2] = NCI Yeast Anticancer Drug Screen. Data for the wt1 strain (AID 149);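 further: 0% = growth of vehicle-treated wt1 cultures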; details: S. cerevisiae wt1 strain (SPY 50644) growth inhibition, stronger effect = higher value
Outline: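 Readout: yeast growth inhibition, normalised to vehicle controls, in the wt1 strain exposed to test compounds.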

[3] = NCI Yeast Anticancer Drug Screen. Data for the rad50EPP+ strain (AID 151);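 further: 0% = growth of vehicle-treated control cultures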; details: S. cerevisiae rad50 mutant strain, stronger effect = higher value
Outline: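 Read-out is yeast growth inhibition relative to vehicle; cells used were the rad50EPP+ strain.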

[4] = NCI Yeast Anticancer Drug Screen. Data for the mgt1 strain (AID 153); details: S. cerevisiae mgt1 mutant growth inhibition, stronger effect = higher value
Outline: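 Measured: inhibition of mgt1 yeast growth by compound, normalized to vehicle-treated cultures.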

[5] = NCI Yeast Anticancer Drug Screen. Data for the rad50 strain (AID 155);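 further: 0% = growth of vehicle-only cultures of the same strain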; details: S. cerevisiae rad50 strain growth inhibition, stronger effect = higher value
Outline: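 Compounds were tested on a yeast strain with an engineered DNA damage repair alteration; the reported value is growth inhibition normalised to vehicle treatment.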

[6] = NCI Yeast Anticancer Drug Screen. Data for the mec2-1 strain (AID 157); details: S. cerevisiae mec2-1 strain, stronger effect = higher value
Outline: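 Using mec2-1 yeast: add compound, measure growth, express inhibition versus vehicle-treated cultures.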

[7] = NCI Yeast Anticancer Drug Screen. Data for the rad14 strain (AID 159);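 further: 0% = growth of vehicle-treated control cultures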; details: S. cerevisiae rad14 strain growth inhibition, stronger effect = higher value
Outline: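 Compound-treated yeast with a defined DNA-repair lesion; growth inhibition normalised to vehicle-treated cultures.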

[8] = at 5.0 µM (retest, dose inferred, filed as 0.5)
[9] = at 50.0 µM (retest, dose inferred, filed as 5.0)

Cc1ccc(NC(=O)CCC(=O)C(C)C(=O)c2ccccc2)c(C)c1 (stereo unspecified)
growth inhibition ([1]; at 1.2 µM): 1%
growth inhibition ([1]; at 3.7 µM): 1%
growth inhibition ([1]; at 11.0 µM): 3%
growth inhibition ([1]; at 33.0 µM): 1%
growth inhibition ([1]; at 100.0 µM): -1%
growth inhibition ([2]; at 1.2 µM): -1%
growth inhibition ([2]; at 3.7 µM): -1%
growth inhibition ([2]; at 11.0 µM): -1%
growth inhibition ([2]; at 33.0 µM): -1%
growth inhibition ([2]; at 100.0 µM): -3%
growth inhibition ([3]; at 1.2 µM): -2%
growth inhibition ([3]; at 3.7 µM): 0%
growth inhibition ([3]; at 11.0 µM): 1%
growth inhibition ([3]; at 33.0 µM): 0%
growth inhibition ([3]; at 100.0 µM): 5%
growth inhibition ([4]; at 1.2 µM): 0%
growth inhibition ([4]; at 3.7 µM): 5%
growth inhibition ([4]; at 11.0 µM): 1%
growth inhibition ([4]; at 33.0 µM): 0%
growth inhibition ([4]; at 100.0 µM): -5%
growth inhibition ([5]; at 1.2 µM): 1%
growth inhibition ([5]; at 3.7 µM): -6%
growth inhibition [5, 8]: 91% (active)
growth inhibition ([5]; at 11.0 µM): 3%
growth inhibition ([5]; at 33.0 µM): 3%
growth inhibition [5, 9]: 92% (active)
growth inhibition ([5]; at 50.0 µM): -41.7%
growth inhibition ([5]; at 100.0 µM): -1%
growth inhibition ([6]; at 1.2 µM): -3%
growth inhibition ([6]; at 3.7 µM): -5%
growth inhibition [6, 8]: 12%
growth inhibition ([6]; at 11.0 µM): 1%
growth inhibition ([6]; at 33.0 µM): -2%
growth inhibition [6, 9]: 39%
growth inhibition ([6]; at 50.0 µM): -1.6%
growth inhibition ([6]; at 100.0 µM): -3%
growth inhibition ([7]; at 1.2 µM): 0%
growth inhibition ([7]; at 3.7 µM): 2%
growth inhibition ([7]; at 11.0 µM): 1%
growth inhibition ([7]; at 33.0 µM): 2%
growth inhibition ([7]; at 100.0 µM): 2%
